Reference: PubChem BioAssay (NCATS)
Values joined by “and” are separate entries in the source; they are usually repeats but may differ in a detail not shown here. Equal values may be shown once. Records with an inconclusive call do not appear. Active and inactive are the calls of the source. Unless noted, calls follow the shape of the dose curve; as a rule, active = well fitted curve in the direction sought with a large enough effect; inconclusive = small, poorly fitted or top-dose-only effect, or another doubt; inactive = no such curve, though single readings can be large; an effect the other way counts as inactive or inconclusive.

What was measured:
[1] = biological target: Cellular tumor antigen p53 (Homo sapiens) (UniProt P04637); test: Primary qHTS for small molecule compounds that upregulate eGFP-tagged delta133p53alpha (in N-terminal) cells. (AID 2060322); details: NCI-H358 eGFP-delta133p53alpha fluorescence, 24 h; activation: stronger effect = higher value;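 also: cells pre-induced with doxycycline then dosed without doxycycline; series mostly up to about 56 µM; 0% = DMSO vehicle and 100% = reference activator; nearly all actives have a fitted effect of over 75% in size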
Outline: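 NCI-H358 cells pre-induced 24 h with 10 ng/ml doxycycline for eGFP-delta133p53alpha, plated dox-free and exposed 24 h at 37C to titrated compounds. Fixed, Hoechst-stained; gated GFP peak intensity by laser scanning cytometry, normalized to DMSO (0%) and 57.5 uM 5-azacytidine (100%).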

[2] = biological target: Cellular tumor antigen p53 (Homo sapiens) (UniProt P04637); test: Primary qHTS for small molecule compounds that upregulate eGFP-tagged delta133p53alpha (in C-terminal) cells. (AID 2060324);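 also: 0% = DMSO wells and 100% = 57.5 µM 5-azacytidine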
Outline: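 Doxycycline (100 ng/ml, 24 h) first induced the eGFP fusion in NCI-H358 C-terminal-tag cells. Washed-out cells then received titrated compounds for 24 h at 37 °C before paraformaldehyde fixation, Hoechst staining and cytometric GFP quantification.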

[3] = biological target: Aldehyde dehydrogenase, mitochondrial (Homo sapiens) (UniProt P05091); test: qHTS for Inhibitors of the Aldehyde Dehydrogenase Family (ALDH2) Validation screens (AID 2061302; active = well fitted inhibition curve with a large enough effect; title and protocol of this record describe different tests;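 also: plate controls were DMSO vehicle for no effect and maximal DPI positive control response for full effect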)
[4] = biological target: Retinaldehyde dehydrogenase 3 (Homo sapiens) (UniProt P47895); test: qHTS for Inhibitors of the Aldehyde Dehydrogenase Family (ALDH1A3) Validation screen (AID 2061312); also: % is scaled to controls: 0 for no effect and ±100 for the full control effect; nearly all actives have a fitted effect of over 45% in size

Sequence of Cellular tumor antigen p53 (Homo sapiens) (P04637 whole entry, looked up, the tested form may be a part): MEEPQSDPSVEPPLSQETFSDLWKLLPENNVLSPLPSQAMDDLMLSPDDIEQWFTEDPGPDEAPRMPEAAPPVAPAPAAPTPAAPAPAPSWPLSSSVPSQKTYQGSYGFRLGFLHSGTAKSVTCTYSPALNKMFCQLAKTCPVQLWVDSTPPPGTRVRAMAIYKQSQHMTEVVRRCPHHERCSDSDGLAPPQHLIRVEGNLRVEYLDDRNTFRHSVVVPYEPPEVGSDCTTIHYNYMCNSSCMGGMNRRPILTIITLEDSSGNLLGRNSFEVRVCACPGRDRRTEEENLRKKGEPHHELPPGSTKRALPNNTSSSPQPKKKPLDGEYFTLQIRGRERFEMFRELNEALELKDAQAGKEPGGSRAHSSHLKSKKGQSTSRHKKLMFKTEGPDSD

N[C@H](C(=O)O)[C@H](Cc1ccccc1)C(=O)O
inactive: activation [1] 1.24% | Potency [2] | Potency [3] | Potency [4]

COc1cc(OC)cc(-c2cc3cnc(N)nc3nc2NC(=O)NC(C)(C)C)c1
inactive: activation [1] 5.06% | Potency [2] | Potency [3] | Potency [4]

CN(C)CCC(c1ccc(Cl)cc1)c1ccccn1 (stereo not given)
inactive: activation [1] -24.5% | Potency [2] | Potency [3] | Potency [4]

CC(=O)O[C@H]1CC2(C)[C@@H](C[C@@H](O)[C@H]3[C@@]4(C)CC[C@@H](O)[C@@H](C)[C@@H]4CC[C@@]32C)C1=C(CCC=C(C)C)C(=O)O (stereo not given in full)
inactive: activation [1] -11.4% | Potency [2] | Potency [3] | Potency [4]

Cc1nc(N=Nc2ccc(S(=O)(=O)O)cc2S(=O)(=O)O)c(COP(=O)(O)O)c(C=O)c1O
inactive: activation [1] -9.78% | Potency [2] | Potency [3] | Potency [4]

CN1CC(=O)N/C1=N/C(=O)Nc1cccc(Cl)c1
inactive: activation [1] 5.86% | Potency [2] | Potency [3] | Potency [4]

COC(=O)[C@@H](N)Cc1ccc(O)c(O)c1
inactive: activation [1] 2.51% and -29.9% | Potency [2] | Potency [3] | Potency [4]

CCOC(=O)N1CCC(=C2c3ccc(Cl)cc3CCc3cccnc32)CC1
inactive: activation [1] 20.9% and 5.49% | Potency [2] | Potency [3] | Potency [4]

O=C(O)CNC(=O)C(CS)Cc1ccccc1 (stereo not given)
inactive: activation [1] -14.4% | Potency [2] | Potency [3] | Potency [4]

CN1C2CC(OC(=O)[C@H](CO)c3ccccc3)CC1C1OC12 (stereo not given in full)
inactive: activation [1] -3.28% | Potency [2] | Potency [3] | Potency [4]
